# Measurements reported in PubChem BioAssay (Tox21).
# Several values for one entry are separate records, joined by “and”; a condition that tells them apart may be missing. Identical values can stand only once. Results filed as inconclusive are left out. A call without a number means that no potency is given here. Some structures have more than one record in an assay (separate samples or runs), and their calls can disagree. Activity calls are given as the source filed them. Unless noted, calls follow the shape of the full dose curve.
# Columns and labels:
# [1] = Nuclear factor erythroid 2-related factor 2/antioxidant responsive element (Nrf2/ARE) small molecule agonists: qHTS cell viability counter screen in human keratinocytes (AID 1919968; active = well fitted curve in the direction sought with a large enough effect in the repeat runs; an effect the other way counts as inactive or inconclusive; also: nearly all actives have a fitted effect of over 55% in size)
# Procedure, shortened: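 KeratinoSens HaCaT cells, 1,500/well, preincubated 5 h, then exposed to compounds in DMSO for 23 h at 37 C/5% CO2. Viability read as CellTiter-Fluor fluorescence after 1 h, in the same wells as the ARE-luciferase read.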
# [2] = Nuclear factor erythroid 2-related factor 2/antioxidant responsive element (Nrf2/ARE) small molecule agonists: luciferase reporter gene qHTS assay in human keratinocytes (AID 1919969); also: nearly all actives have a fitted effect of over 35% in size; also: potency is read from the fitted curve at half-maximal effect
# [3] = target: Gonadotropin-releasing hormone receptor (Homo sapiens) (UniProt P30968); assay: Human gonadotropin-releasing hormone receptor (GnRHR) small molecule agonists, calcium flux assay in GnRHR-HEK293 cells (AID 1920063); also: nearly all actives have a fitted effect of over 35% in size
# Procedure, shortened: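 HEK293 cells stably expressing human GnRHR were dye-loaded for 1 h at 37 C. Compound was added in agonist mode and fluorescence (Ex/Em 480/540) recorded kinetically for 3 min. Fifteen concentrations, triplicates.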
# [4] = target: KiSS-1 receptor (Homo sapiens) (UniProt Q969F8); assay: Human kisspeptin (KISS1R) small molecule agonists, calcium flux assay in KISS1R-HEK293 cells (AID 1920064; active = well fitted curve in the direction sought with a large enough effect in the repeat runs; an effect the other way counts as inactive or inconclusive)
# Procedure, shortened: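 HEK293 cells stably expressing human KISS1R were loaded with calcium dye for 1 h at 37 C, then given compound; fluorescence (Ex/Em 480/540) was read kinetically for 3 min. Fifteen concentrations, triplicate.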
# [5] = G protein-coupled receptor (GPCR) small molecule agonists, calcium flux assay: HEK293 wild type cell line counter screen (AID 1920065)
# Procedure, shortened: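 Wild-type HEK293 cells plated 18 h, loaded with calcium dye 1 h at 37 C, then compounds added in agonist mode (ATP as positive control). Kinetic fluorescence Ex/Em 480/540 recorded 3 min at 1 sec intervals; 15 concentrations, triplicate.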
# [6] = p53 small molecule agonists, cell-based qHTS assay with human liver microsomes (AID 1963577)
# Procedure, shortened: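 Fluorescence of the beta-lactamase reporter in p53RE-bla cells, detected with LiveBLAzer substrate (2 h, room temperature, dark), served as the read-out after 16 h compound exposure at 37 C with human liver microsomes and NADPH, each 0.5 mg/mL final.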
# [7] = p53 small molecule agonists, cell-based qHTS assay with rat liver microsomes (AID 1963578)
# Procedure, shortened: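 Cells carrying a p53 response element–beta-lactamase reporter were plated and rested 5 h, then dosed with compound in DMSO plus rat liver microsomes and NADPH, each at 0.5 mg/mL final. After 16 h at 37 C, LiveBLAzer substrate was added for 2 h.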
# [8] = p53 small molecule agonists, cell-based qHTS assay with human liver microsomes: qHTS cell viability counter screen (AID 1963579); also: nearly all actives have a fitted effect of over 45% in size
# Procedure, shortened: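 Cytotoxicity counter screen: p53RE-bla, 4,000 cells/well; 5 h settle, 37 C/5% CO2; cpd + HLM 0.5 mg/mL + NADPH 0.5 mg/mL (final); 16 h, 37 C; CellTiter-Glo, 30 min RT, luminescence.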
# [9] = p53 small molecule agonists, cell-based qHTS assay with rat liver microsomes: qHTS cell viability counter screen (AID 1963580); also: nearly all actives have a fitted effect of over 45% in size
# Procedure, shortened: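 p53RE-bla HCT-116 cells (4,000/well) rested 5 h at 37 C, then given Tox21 compounds in DMSO with rat liver microsomes (0.5 mg/mL final) plus NADPH (0.5 mg/mL final) for 16 h at 37 C. Viability read by CellTiter-Glo luminescence after 30 min at room temperature.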
# [10] = p53 small molecule agonists, cell-based qHTS assay: qHTS cell viability counter screen (AID 1963581); also: nearly all actives have a fitted effect of over 45% in size
# Procedure, shortened: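 p53RE-bla HCT-116 cells, compounds added 5 h after plating and incubated 16 h at 37 C. Cytotoxicity measured in the same wells as intracellular ATP by CellTiter-Glo luminescence after 30 min at room temperature.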
# [11] = p53 small molecule agonists, cell-based qHTS assay (AID 1963582; active = well fitted activation curve with a large enough effect in the signal ratio in the repeat runs, not every such curve was filed as active; the % refers to the signal ratio)
# Procedure, shortened: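 p53RE-bla reporter cells, compounds added in DMSO after 5 h plating, incubated 16 h at 37 C. Beta-lactamase read via 2 h room-temperature LiveBLAzer B/G FRET substrate, fluorescence intensity.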
# [12] = target: 5-hydroxytryptamine receptor 2A (Homo sapiens) (UniProt P28223); assay: 5-hydroxytryptamine receptor 2A (HTR2A) small molecule antagonists, cell-based qHTS assay (AID 1963586); also: nearly all actives have a fitted effect of over 45% in size
# Procedure, shortened: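 Antagonist-mode intracellular calcium assay: DOI (4 nM) added after 5 min compound pre-incubation at room temperature to dye-loaded HTR2A-CHO cells. Fluorescence followed for 3 min, sampled every second.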
# [13] = target: 5-hydroxytryptamine receptor 2A (Homo sapiens) (UniProt P28223); assay: 5-hydroxytryptamine receptor 2A (HTR2A) small molecule agonists, cell-based qHTS assay (AID 1963587); also: nearly all actives have a fitted effect of over 30% in size
# Procedure, shortened: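 HTR2A-CHO cells, plated 18 h at 37 C/5% CO2, dye-loaded 1 h at 37 C; compounds in DMSO added by pin tool (agonist mode). Intracellular calcium flux read as kinetic fluorescence on FDSS over 2 min at 1 s intervals.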
# [14] = target: Muscarinic acetylcholine receptor M1 (Homo sapiens) (UniProt P11229); assay: Cholinergic receptor muscarinic 1 (CHRM1) small molecule antagonists, cell-based qHTS assay (AID 1963588); also: nearly all actives have a fitted effect of over 40% in size; also: potency is read from the fitted curve at half-maximal effect
# Procedure, shortened: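 CHRM1-CHO calcium-flux assay, antagonist mode. Cells were seeded 18 h, dye-loaded 1 h at 37 C and given compound for 5 min at RT, then acetylcholine was added at 50nM. FDSS fluorescence was read 3 min; 15 concentrations, three runs.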
# [15] = cAMP Responsive Elements (CRE) small molecule agonists, cell-based qHTS assay (AID 1963590)
# Procedure, shortened: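 CRE-bla HEK 293T cells, 2,000/well in DMEM with 10% dialyzed FBS and 25 mM HEPES, pre-incubated 18 h at 37 C, then exposed to compound 3 h at 37 C. Beta-lactamase reporter read with LiveBLAzer B/G FRET substrate after 2 h at room temperature.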
# [16] = target: Beta-2 adrenergic receptor (Homo sapiens) (UniProt P07550); assay: Adrenergic beta2 receptor (ADRB2) small molecule antagonists, cell-based qHTS assay (AID 1963592); also: series mostly up to about 92 µM; nearly all actives have a fitted effect of over 50% in size
# Procedure, shortened: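 Cells (CHO, stable ADRB2 overexpression) incubated 18-20hr at 37C; compounds added from DMSO; agonist mix (1nM isoproterenol, 100uM IBMX, 25uM Ro-20-1724) added; 0.5hr RT; d2-cAMP and anti-cAMP-cryptate added; 1hr RT; 665/615 nm read.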
# [17] = target: D(2) dopamine receptor (Homo sapiens) (UniProt P14416); assay: Dopamine D2 receptor (DRD2) small molecule agonists, cell-based qHTS assay (AID 1963594); also: nearly all actives have a fitted effect of over 35% in size
# Procedure, shortened: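 HEK293 cells stably expressing DRD2 were cultured 24 h at 37 C, then given Ro20-1724 (0.1 mM final) and compounds for 10 min at room temperature. NKH477 (200nM) was then added for 30 min. cAMP was read by HTRF.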
# [18] = target: D(2) dopamine receptor (Homo sapiens) (UniProt P14416); assay: Dopamine D2 receptor (DRD2) small molecule antagonists, cell-based qHTS assay (AID 1963595; active = well fitted inhibition curve with a large enough effect in the signal ratio in the repeat runs, with a control signal flat; the % refers to the signal ratio)
# Procedure, shortened: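 Antagonist mode in DRD2-HEK293 cells: after compound addition with 0.1 mM Ro20-1724, cells received quinpirole (12 nM) and NKH477 (200 nM) for 30 min at room temperature; HTRF cAMP read after 1 h detection.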
# [19] = target: Muscarinic acetylcholine receptor M1 (Homo sapiens) (UniProt P11229); assay: Cholinergic receptor muscarinic 1 (CHRM1) small molecule agonists, cell-based qHTS assay (AID 1963589); also: nearly all actives have a fitted effect of over 35% in size; also: potency is read from the fitted curve at half-maximal effect
# Procedure, shortened: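 CHO cells stably expressing human CHRM1 were loaded with calcium dye for 1 h at 37 C, then compound was added in agonist mode. Intracellular calcium fluorescence was followed kinetically at 1 s intervals. Fifteen concentrations were tested in three independent runs.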
# [20] = cAMP Responsive Elements (CRE) small molecule antagonists, cell-based qHTS assay (AID 1963591; active = well fitted inhibition curve with a large enough effect in the signal ratio in the repeat runs, not every such curve was filed as active; the % refers to the signal ratio)
# Procedure, shortened: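 CRE-bla HEK293T cells plated 18 h, then given compound plus NKH477 at 0.25 uM final for 3 h at 37C. Beta-lactamase reporter read with LiveBLAzer B/G FRET substrate after 2 h at room temperature.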
# Chain of Gonadotropin-releasing hormone receptor (Homo sapiens) (P30968 whole entry, looked up): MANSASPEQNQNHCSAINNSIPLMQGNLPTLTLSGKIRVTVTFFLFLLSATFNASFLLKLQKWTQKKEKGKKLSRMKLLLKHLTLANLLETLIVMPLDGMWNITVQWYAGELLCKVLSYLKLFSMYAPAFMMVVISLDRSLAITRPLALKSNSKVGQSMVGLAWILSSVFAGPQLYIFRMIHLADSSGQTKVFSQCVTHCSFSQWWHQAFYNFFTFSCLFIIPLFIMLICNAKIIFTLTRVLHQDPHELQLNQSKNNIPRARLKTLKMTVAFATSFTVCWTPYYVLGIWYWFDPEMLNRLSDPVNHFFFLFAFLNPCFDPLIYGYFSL
# Chain of D(2) dopamine receptor (Homo sapiens) (P14416 whole entry, looked up): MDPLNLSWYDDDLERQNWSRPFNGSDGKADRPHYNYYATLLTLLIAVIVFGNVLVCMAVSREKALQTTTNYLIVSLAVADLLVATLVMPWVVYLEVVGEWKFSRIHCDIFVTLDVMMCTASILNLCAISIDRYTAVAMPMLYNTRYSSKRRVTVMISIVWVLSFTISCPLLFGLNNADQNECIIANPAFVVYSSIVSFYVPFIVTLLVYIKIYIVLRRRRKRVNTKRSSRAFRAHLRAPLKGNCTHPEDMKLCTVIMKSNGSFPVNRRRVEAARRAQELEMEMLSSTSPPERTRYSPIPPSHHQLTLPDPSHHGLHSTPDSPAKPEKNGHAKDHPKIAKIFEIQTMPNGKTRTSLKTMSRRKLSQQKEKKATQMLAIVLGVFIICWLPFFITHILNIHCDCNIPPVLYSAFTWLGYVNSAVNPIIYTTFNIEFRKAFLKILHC
# Chain of Beta-2 adrenergic receptor (Homo sapiens) (P07550 whole entry, looked up): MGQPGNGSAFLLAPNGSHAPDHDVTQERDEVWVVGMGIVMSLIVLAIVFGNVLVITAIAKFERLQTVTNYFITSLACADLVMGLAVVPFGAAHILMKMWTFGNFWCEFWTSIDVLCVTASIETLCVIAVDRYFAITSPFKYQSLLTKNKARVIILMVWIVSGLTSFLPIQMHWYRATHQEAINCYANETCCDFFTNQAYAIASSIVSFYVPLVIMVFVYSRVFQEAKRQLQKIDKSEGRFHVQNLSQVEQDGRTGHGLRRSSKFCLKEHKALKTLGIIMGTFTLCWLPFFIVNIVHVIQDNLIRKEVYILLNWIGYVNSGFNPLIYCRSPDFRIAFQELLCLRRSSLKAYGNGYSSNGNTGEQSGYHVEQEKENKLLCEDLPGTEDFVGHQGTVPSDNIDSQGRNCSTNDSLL
# Chain of 5-hydroxytryptamine receptor 2A (Homo sapiens) (P28223 whole entry, looked up): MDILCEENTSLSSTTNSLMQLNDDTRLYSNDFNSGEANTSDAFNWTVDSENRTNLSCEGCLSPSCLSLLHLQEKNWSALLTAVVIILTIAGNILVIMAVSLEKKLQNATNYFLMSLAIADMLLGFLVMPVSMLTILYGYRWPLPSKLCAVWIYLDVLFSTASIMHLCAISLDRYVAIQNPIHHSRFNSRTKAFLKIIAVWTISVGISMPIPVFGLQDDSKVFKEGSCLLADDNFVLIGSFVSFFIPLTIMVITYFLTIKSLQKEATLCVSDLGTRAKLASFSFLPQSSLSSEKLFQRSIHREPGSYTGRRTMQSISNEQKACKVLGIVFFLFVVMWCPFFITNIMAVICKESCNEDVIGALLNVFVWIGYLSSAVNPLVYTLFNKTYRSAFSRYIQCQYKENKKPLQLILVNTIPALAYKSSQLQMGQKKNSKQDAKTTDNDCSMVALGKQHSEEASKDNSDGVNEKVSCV
# Chain of Muscarinic acetylcholine receptor M1 (Homo sapiens) (P11229 whole entry, looked up): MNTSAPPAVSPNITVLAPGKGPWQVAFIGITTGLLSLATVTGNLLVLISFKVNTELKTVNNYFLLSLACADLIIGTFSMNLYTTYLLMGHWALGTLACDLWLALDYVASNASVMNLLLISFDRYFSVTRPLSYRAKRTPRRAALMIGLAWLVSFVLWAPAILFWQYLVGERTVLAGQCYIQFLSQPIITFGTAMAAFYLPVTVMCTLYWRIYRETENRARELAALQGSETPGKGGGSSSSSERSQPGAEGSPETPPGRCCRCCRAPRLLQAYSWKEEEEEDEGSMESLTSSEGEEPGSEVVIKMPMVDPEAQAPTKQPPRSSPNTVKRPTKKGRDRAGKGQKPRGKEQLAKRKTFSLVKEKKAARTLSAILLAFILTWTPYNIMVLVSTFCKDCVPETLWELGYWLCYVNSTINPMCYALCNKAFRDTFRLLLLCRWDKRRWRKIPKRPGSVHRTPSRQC
# Chain of KiSS-1 receptor (Homo sapiens) (Q969F8 whole entry, looked up): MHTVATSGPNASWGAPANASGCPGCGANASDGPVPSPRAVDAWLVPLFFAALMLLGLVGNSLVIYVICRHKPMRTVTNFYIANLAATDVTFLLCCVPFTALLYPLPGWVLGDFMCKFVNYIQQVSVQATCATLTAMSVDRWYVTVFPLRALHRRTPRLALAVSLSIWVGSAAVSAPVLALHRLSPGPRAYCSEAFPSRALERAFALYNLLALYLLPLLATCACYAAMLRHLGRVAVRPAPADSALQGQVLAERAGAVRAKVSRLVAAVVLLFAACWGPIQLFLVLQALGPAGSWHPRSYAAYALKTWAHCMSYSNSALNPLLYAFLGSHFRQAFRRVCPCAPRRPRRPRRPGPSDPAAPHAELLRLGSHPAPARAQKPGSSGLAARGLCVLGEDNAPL
Structure (SMILES),Potency [1],Potency [2],Potency [3],Potency [4],Potency [5],Potency [6],Potency [7],Potency [8],Potency [9],Potency [10],Potency [11],Potency [12],Potency [13],Potency [14],Potency [15],Potency [16],Potency [17],Potency [18],Potency [19],Potency [20]
C=CCc1ccccc1O,inactive,inactive,inactive,inactive,inactive,inactive,inactive,inactive,inactive,inactive,inactive,inactive,inactive,inactive,inactive,inactive,inactive,inactive,–,–
Clc1nc(Cl)nc(Nc2ccccc2Cl)n1,inactive,inactive,inactive,inactive,inactive,inactive,inactive,inactive,inactive,inactive,inactive,inactive,inactive,–,inactive,inactive,inactive,inactive,inactive,inactive
Cc1ccc(Cl)c(O)c1,inactive,inactive,inactive,inactive,inactive,inactive,inactive,inactive,inactive,inactive,inactive,inactive,inactive,inactive,–,inactive,inactive,inactive,–,inactive
CCCC[N+]1(C)CCCC1,inactive,inactive and 54.8 µM (active),inactive,inactive,inactive,inactive,inactive,inactive,inactive,inactive,inactive,inactive,inactive,inactive and 5.98 µM (active) and 4.27 µM (active),inactive,inactive,inactive,inactive,–,–
C1CC2OC2CC1C1CO1 (configuration not stated),inactive,inactive,inactive,inactive,inactive,inactive,inactive,inactive,inactive,inactive,inactive,inactive,inactive,inactive,inactive,inactive,inactive,inactive,–,inactive
CC1=C(C(=O)Nc2ccccc2)SCCO1,inactive,inactive and 61.1 µM (active),inactive,inactive,inactive,inactive,inactive,inactive,inactive,inactive,inactive,inactive,inactive,–,inactive,inactive,–,inactive,inactive,inactive
Cl/C=C\CCl,inactive,inactive,inactive,inactive,inactive,inactive,inactive,inactive,inactive,inactive,inactive,inactive,inactive,inactive,inactive,inactive,inactive,inactive,–,inactive
ClCC(Cl)CCl,inactive,inactive,inactive,inactive,inactive,inactive,inactive,inactive,inactive,inactive,inactive,inactive,inactive,–,inactive,inactive,inactive,–,inactive,inactive
CCCCOCCOP(=O)(OCCOCCCC)OCCOCCCC,inactive,inactive,inactive,inactive,inactive,inactive,inactive,inactive,inactive,inactive,inactive,inactive,inactive,inactive,inactive,–,inactive,inactive,–,inactive
CCCC[N+]1(C)CCCC1 (tested in a mixture with another compound),inactive,inactive,inactive,inactive,inactive,inactive,inactive,inactive,inactive,inactive,inactive,inactive,inactive,9.54 µM (active),inactive,inactive,inactive,inactive,–,inactive
Clc1ccc(C(Cl)(Cl)Cl)c(Cl)c1,inactive,inactive,inactive,inactive,inactive,inactive,inactive,inactive,inactive,inactive,inactive,inactive,inactive,–,inactive,inactive,inactive,inactive,inactive,inactive
CC(C)NC(C)C,inactive,inactive,inactive,inactive,inactive,inactive,inactive,inactive,inactive,inactive,inactive,inactive,inactive,–,inactive,inactive,inactive,inactive,inactive,inactive
C/C=C/CC#N,inactive,inactive,inactive,inactive,inactive,inactive,inactive,inactive,inactive,inactive,inactive,inactive,inactive,inactive,inactive,inactive,inactive,inactive,–,inactive
CCCCCCOC(=O)c1ccccc1C(=O)OCCCCCC,inactive,inactive,inactive,inactive,inactive,inactive,inactive,inactive,inactive,inactive,inactive,inactive,inactive,inactive,inactive,inactive,inactive,inactive,–,inactive
C[N+](C)(C)C,inactive,inactive,inactive,inactive,inactive,inactive,inactive,inactive,inactive,inactive,inactive,inactive,inactive,–,inactive,inactive,inactive,–,22.1 µM (active),inactive
C=CC1(C)OC(=O)N(c2cc(Cl)cc(Cl)c2)C1=O (configuration not stated),inactive,68.2 µM (active) and inactive,inactive,inactive,inactive,inactive,inactive,inactive,inactive,inactive,inactive,inactive,inactive,–,inactive,inactive,inactive,inactive,inactive,inactive
